log2 fold change data for 22 targets are collected here from the supplement of paper PMC10849652.

Targets with a hit are over-represented here; the source holds about 7,900 in all. About 0.6% of all pairs of compound and target were hits. Values without a mark were called inactive.

Common to all, as to experiment: log2 fold change, soluble protein after heating vs DMSO (PISA); higher = thermal stabilisation; K562 cells, 10 uM, 30 min; active = over 0.2 and 3.5 SD of the protein, either way, in both replicates (recomputed)
Compound in one test: CC[C@@H]1C(=O)N(C)c2cnc(Nc3ccc(C(=O)N[C@H]4CC[C@H](N5CCN(CC6CC6)CC5)CC4)cc3OC)nc2N1C(C)C [volasertib]
In a few lines:
(§1)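 Soluble protein was quantified by TMTpro 16plex LC-MS/MS after channel sums were equalised. It was obtained as the supernatant after 21,000xg for 90 min from pooled aliquots of K562 cells (2×10^6 cells/mL, 10 μM compound, 30 min) heated for 3 min across 48°C-58°C and extracted in PBS with 0.5% NP-40 at 4°C. Thermal stability values are relative to control samples and come from duplicates. They are given as log2 fold changes.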

Compound in the next test: CC[C@H](C)[C@@H](C(=O)N[C@@H]([C@@H](C)O)C(=O)N[C@@H](CC(C)C)C(=O)[C@]1(CO1)C)NC(=O)[C@H]([C@@H](C)CC)N(C)C(=O)C [epoxomicin]
In short, it runs like this:
as §1

Compound in test [1]: CN(C)CC(=O)Nc1ccc2[nH]c(=O)c3ccccc3c2c1
In a few lines:
as §1

Compound in another test: CN(CCOC1=CC=C(C=C1)C[C@H]2C(=O)NC(=O)S2)C3=CC=CC=N3 (racemic) [rosiglitazone]
In short, it runs like this:
as §1

Compound in test [2]: CN1C2=C(C3=C1C(=O)N(N=C3)CC4=CC(=CC=C4)N)SC(=C2)S(=O)C
In short, it runs like this: as §1

Compound in test [3]: CC[C@H](C)N1C=C(C2=C(C=C(C=C21)C3=CN=C(C=C3)N4CCNCC4)C(=O)NCC5=C(C=C(NC5=O)C)C)C
In a few lines:
as §1

Compound in test [4]: CCn1cc(-c2ccnc3[nH]c(-c4cccc(CN(C)C)c4)cc23)c(-c2ccc(NC(=O)N(C)C)cc2)n1
In short, it runs like this: as §1

Compound in test [5]: CN1CCC(CNc2ccc3ncc(-c4cccc(OC(F)(F)F)c4)n3n2)CC1
In a few lines: as §1

Compound in test [6]: CCn1c(C(=O)N(C2CC2)C2CC2)cc2c3c(ncn3C)c(Nc3cc(C)n(C)n3)nc21
In a few lines:
as §1

Compound in test [7]: CC[C@@H]1C(=O)N(C)c2cnc(Nc3ccc(C(=O)NC4CCN(C)CC4)cc3OC)nc2N1C1CCCC1
In a few lines:
as §1

Sequence of UniProt P51812 (P51812 whole entry, looked up): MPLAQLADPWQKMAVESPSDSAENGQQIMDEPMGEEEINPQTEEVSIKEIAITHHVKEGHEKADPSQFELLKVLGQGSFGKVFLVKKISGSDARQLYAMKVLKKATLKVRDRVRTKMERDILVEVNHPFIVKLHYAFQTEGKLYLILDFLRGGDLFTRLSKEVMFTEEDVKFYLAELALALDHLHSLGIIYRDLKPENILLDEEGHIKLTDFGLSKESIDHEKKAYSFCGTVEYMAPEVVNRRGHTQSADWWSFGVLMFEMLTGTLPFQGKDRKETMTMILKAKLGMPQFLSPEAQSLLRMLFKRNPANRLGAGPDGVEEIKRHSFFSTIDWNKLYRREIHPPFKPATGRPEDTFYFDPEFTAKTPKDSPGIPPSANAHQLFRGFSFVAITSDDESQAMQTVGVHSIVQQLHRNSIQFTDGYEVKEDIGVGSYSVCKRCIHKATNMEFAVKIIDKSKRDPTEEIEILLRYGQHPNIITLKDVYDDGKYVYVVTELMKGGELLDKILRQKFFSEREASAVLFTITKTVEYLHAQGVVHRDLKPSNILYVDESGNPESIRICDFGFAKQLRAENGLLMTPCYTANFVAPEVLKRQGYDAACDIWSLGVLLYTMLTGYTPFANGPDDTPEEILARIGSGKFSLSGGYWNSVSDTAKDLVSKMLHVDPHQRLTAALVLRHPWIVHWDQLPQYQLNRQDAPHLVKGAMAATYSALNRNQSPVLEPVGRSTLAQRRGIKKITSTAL
Sequence of UniProt Q5RL73 (Q5RL73 whole entry, looked up): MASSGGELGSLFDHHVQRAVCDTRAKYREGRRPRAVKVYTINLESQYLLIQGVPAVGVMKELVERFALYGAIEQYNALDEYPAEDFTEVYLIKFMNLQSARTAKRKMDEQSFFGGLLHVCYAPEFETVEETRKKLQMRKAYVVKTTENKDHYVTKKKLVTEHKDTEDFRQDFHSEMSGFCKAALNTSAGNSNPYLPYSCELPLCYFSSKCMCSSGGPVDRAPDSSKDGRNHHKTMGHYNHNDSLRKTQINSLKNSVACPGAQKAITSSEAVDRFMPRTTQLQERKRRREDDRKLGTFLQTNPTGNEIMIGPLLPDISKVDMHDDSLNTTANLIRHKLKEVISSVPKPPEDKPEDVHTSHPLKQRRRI
Sequence of UniProt O95716 (O95716 whole entry, looked up): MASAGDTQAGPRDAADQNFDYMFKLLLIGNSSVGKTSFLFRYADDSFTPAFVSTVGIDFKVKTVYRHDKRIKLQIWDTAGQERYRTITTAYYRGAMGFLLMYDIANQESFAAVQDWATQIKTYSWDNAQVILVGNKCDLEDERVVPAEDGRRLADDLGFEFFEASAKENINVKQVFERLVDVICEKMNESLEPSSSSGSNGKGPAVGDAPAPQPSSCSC
Sequence of UniProt Q8WZA2 (Q8WZA2 whole entry, looked up): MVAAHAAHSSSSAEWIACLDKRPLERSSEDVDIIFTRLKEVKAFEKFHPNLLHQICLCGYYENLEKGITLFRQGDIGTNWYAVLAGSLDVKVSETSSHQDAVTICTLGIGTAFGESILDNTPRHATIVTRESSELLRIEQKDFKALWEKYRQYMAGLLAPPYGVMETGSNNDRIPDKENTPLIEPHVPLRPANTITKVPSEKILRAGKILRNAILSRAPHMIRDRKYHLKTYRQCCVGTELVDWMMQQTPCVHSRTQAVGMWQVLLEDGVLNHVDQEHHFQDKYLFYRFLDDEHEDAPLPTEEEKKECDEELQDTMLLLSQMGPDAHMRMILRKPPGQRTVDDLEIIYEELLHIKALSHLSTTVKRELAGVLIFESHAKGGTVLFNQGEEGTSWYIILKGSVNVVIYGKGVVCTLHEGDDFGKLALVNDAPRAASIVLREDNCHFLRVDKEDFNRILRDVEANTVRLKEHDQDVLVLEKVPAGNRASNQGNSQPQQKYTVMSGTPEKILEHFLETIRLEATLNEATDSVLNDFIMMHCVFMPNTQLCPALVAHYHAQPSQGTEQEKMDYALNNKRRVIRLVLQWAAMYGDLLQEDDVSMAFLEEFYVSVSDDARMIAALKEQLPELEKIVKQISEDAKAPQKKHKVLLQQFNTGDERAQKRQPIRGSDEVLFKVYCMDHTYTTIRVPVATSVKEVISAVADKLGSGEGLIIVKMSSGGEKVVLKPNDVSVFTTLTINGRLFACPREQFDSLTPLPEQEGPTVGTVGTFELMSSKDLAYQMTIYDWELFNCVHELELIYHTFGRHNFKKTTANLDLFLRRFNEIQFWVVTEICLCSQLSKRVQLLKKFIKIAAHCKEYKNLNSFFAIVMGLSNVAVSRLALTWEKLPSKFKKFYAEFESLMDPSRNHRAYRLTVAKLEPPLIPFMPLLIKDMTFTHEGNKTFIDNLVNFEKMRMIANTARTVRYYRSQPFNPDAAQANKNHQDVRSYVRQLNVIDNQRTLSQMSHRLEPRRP
Sequence of UniProt Q02383 (Q02383 whole entry, looked up): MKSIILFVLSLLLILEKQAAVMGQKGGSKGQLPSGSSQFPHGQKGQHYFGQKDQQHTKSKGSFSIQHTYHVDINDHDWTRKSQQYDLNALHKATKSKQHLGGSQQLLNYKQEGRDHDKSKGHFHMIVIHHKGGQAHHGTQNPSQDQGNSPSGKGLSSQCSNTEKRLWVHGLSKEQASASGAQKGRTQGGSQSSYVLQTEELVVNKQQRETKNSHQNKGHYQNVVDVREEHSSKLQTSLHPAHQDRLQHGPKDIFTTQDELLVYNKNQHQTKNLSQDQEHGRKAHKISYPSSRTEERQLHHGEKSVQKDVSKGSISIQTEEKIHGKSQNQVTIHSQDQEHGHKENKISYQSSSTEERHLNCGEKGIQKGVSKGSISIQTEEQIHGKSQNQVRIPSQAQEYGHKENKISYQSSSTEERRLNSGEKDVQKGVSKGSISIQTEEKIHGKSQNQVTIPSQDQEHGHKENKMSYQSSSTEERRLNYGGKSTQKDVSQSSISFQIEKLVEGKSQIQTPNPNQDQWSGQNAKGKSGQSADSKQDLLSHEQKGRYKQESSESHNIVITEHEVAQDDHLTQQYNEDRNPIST
Sequence of UniProt O75582 (O75582 whole entry, looked up): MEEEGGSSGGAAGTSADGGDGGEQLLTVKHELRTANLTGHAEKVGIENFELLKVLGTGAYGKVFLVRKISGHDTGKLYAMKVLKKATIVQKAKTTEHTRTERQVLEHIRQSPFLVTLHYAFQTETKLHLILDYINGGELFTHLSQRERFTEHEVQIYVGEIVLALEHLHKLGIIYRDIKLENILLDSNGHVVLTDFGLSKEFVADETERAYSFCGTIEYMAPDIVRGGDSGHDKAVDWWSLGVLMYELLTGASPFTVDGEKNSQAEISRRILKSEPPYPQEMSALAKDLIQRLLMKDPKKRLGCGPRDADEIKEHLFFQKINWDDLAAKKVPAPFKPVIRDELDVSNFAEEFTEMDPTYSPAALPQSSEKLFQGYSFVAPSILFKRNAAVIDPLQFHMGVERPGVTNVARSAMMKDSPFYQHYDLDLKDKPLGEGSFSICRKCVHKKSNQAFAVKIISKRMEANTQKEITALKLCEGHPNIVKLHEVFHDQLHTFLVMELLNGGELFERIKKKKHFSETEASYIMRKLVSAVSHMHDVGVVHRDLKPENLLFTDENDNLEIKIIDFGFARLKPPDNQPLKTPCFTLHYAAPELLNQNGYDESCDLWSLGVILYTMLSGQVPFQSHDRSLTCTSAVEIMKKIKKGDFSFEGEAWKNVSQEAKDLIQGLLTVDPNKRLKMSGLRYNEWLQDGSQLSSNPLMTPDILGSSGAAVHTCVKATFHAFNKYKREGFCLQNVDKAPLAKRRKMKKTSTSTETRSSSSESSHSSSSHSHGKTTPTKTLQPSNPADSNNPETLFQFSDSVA
Sequence of UniProt Q7L099 (Q7L099 whole entry, looked up): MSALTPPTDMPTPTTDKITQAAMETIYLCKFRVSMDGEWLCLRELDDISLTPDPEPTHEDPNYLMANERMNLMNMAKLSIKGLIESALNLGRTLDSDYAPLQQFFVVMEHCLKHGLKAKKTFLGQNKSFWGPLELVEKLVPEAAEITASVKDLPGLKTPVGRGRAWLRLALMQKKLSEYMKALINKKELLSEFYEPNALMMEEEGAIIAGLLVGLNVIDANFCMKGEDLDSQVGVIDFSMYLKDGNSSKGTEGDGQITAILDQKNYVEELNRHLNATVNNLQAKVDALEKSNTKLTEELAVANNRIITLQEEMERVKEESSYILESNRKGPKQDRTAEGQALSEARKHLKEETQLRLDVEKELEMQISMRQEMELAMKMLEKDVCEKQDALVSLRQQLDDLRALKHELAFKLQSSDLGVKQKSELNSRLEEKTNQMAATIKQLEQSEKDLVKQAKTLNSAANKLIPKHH

Regarding RPAIN isoform 8 (UniProt Q86UA6), the log2 fold change was -0.718 (active) with volasertib; -0.118 in the test with epoxomicin; -0.076 in test [1]; -0.021 with rosiglitazone; -0.044 in test [2].

Consider RBM6 (UniProt P78332), for which the log2 fold change was -0.148 in the test with volasertib; 0.094 in test [3]; 0.148 in test [4]; 0.109 in [2]; 0.175 in test [5].

In the case of RPS6KA3 (UniProt P51812), the log2 fold change is -0.174 in the test with volasertib; 0.065 in [3]; 0.027 with epoxomicin; 0.066 in [6]; -0.049 in test [4]; 0.016 in [1]. Also, the log2 fold change was 0.052 in the test with rosiglitazone, -0.043 in test [2] and -0.192 in test [5].

Consider RPS3A (UniProt D6R9B6), for which the log2 fold change in test [2] was 0.247.

Consider RAB3D (UniProt O95716), for which the log2 fold change in [7] was 0.039; with volasertib, 0.025; in test [3], 0.097; in test [6], 0.067; in test [4], 0.041; in test [1] it was -0.098. The log2 fold change with rosiglitazone is -0.013; in test [2], 0.103; in [5], 0.129.

Regarding S100A10 (UniProt P60903), the log2 fold change in [7] was 0.284; with volasertib, -0.048; in [3], 0.145; in test [4], -0.056; with rosiglitazone it was -0.094; in [5], -0.026.

As for RBM48 isoform 2 (UniProt Q5RL73), the log2 fold change in the test with volasertib is -0.003; in test [3] it was 0.002; in the test with epoxomicin, 0.003; in [6], 0.13; in test [4] it was 0.078; with rosiglitazone, 0.006. Moreover, the log2 fold change in [5] was 0.114.

As to SIK3 (UniProt H0Y4E8), the log2 fold change in test [7] is 0.032; in the test with volasertib, -0.109; in [3], -0.02; in [6] it was -0.058; in [4] it was -0.065; in [1] it was -0.111. Besides, the log2 fold change in test [2] was -0.019; in test [5], -0.071.

For RMDN2 isoform 2 (UniProt Q96LZ7), the log2 fold change in test [3] was 0.068; in test [1] it was -0.167.

Consider RPS6KA5 (UniProt O75582), for which the log2 fold change is 0.024 in test [7], -0.529 with volasertib, 0.048 with epoxomicin and -0.127 in test [6].

In the case of RNF185 (UniProt Q96GF1), the log2 fold change in [7] was -0.041; with volasertib, -0.101; in test [3], -0.06; in test [6] it was 0.02; in test [4] it was -0.003; in test [1], 0.028. The results for the log2 fold change (with rosiglitazone; in [5]) were -0.075 and 0.09, respectively.

Turning to RNF41 (UniProt Q9H4P4), the figures for the log2 fold change (in test [7]; in the test with rosiglitazone) were 0.044 and -0.073, respectively.

Consider RAD50, A0A494C0Y7, for which the log2 fold change was 0.077 in test [7]; -0.109 with volasertib; 0.033 in test [4]; 0.055 in test [1]; -0.001 in the test with rosiglitazone; 0.097 in [2]. Besides, the log2 fold change in [5] is 0.04.

With RAPGEF4 (UniProt Q8WZA2), the log2 fold change in [7] is -0.13; with epoxomicin, -0.038; in [6] it was -0.136; in [1] it was -0.011; with rosiglitazone it was 0.065; in test [2] it was -0.036.

Take RPS3 (UniProt E9PJN9): the log2 fold change was 0.098 in test [7], -0.125 in test [4], 0.088 in test [2] and 0.089 in test [5].

In the case of SH3PXD2B (UniProt A1X283), the log2 fold change in test [7] is -2.01 (active); in test [3], -0.068; in the test with epoxomicin, 0.048; in test [6] it was 0.014; in test [4], 0.097; in test [1] it was -0.019. Moreover, the log2 fold change with rosiglitazone is -0.008; in test [5], -1.2 (active).

Turning to RABGAP1L isoform 5 (UniProt Q5R372), the log2 fold change is 0.01 with volasertib; 0.074 in test [3]; -0.085 with epoxomicin; 0.017 in test [6]; 0.046 in the test with rosiglitazone; 0.059 in test [2].

For the target SDC3 (UniProt O75056), the log2 fold change was 0.223 in test [7]; 0.067 in test [3]; 0.005 with epoxomicin; -0.401 in test [4]; 0.006 in [1]; -0.017 in test [2]. Moreover, the log2 fold change in test [5] was 0.632.

Consider RBMY1E (UniProt A6NEQ0), for which the log2 fold change was -0.068 in [7]; -0.236 with volasertib; -0.034 in test [3]; -0.134 in test [6]; 0.084 in [4]; -0.058 with rosiglitazone. Further, the log2 fold change in [5] was -0.199.

As to SEMG2 (UniProt Q02383), the log2 fold change is 0.043 in test [7]; 0.15 in test [3]; 0.06 with epoxomicin; 0.035 in [4]; 0.049 with rosiglitazone; 0.058 in test [5].

As to RPS19 (UniProt M0R2L9), the results for the log2 fold change (with volasertib; in test [3]) were 0.492 and -0.256, respectively.

In the case of RUFY3 isoform 3 (UniProt Q7L099), the log2 fold change in test [7] was -0.135; with volasertib it was -0.149; in test [3] it was -0.071; in test [6], -0.046; in test [4], 0.079; in [1], 0.011. Moreover, the log2 fold change in test [2] is -0.015; in [5] it was -0.048.
